Test results as given in ChEMBL document CHEMBL4513216, “Probing the Open Global Health Chemical Diversity Library for Multistage-Active Starting Points for Next-Generation Antimalarials” (ACS Infect Dis, 2020).
Screen size: about 69,000 compounds; about 8,600 (12%) showed an effect of 50% or more. Only a selection was taken, and strong results are over-represented in it overall.

Each molecule was assayed on Plasmodium berghei (assay: Screen against P. berghei liver stage (PbLuc), transformed with Luciferase, at 10uM). Settings: tested at 10 uM.
Assay type: functional, HepG2

Structure (SMILES) | INHIBITION
CC(C(=O)N1CCCN(Cc2cnn(C)c2)CC1)n1ccnc1 (stereo unspecified) | 48.1%
COc1ccc(CN2CC[C@H]3O[C@@H](C(=O)NCC4CC4)CC[C@H]32)cc1 | 53%
CCCS(=O)(=O)N1C[C@H](N(C)Cc2ccco2)[C@@H]2OCCC[C@@H]21 | 40.4%
O=C(NCc1ccccc1)C1CN(c2ccccn2)CCO1 (stereo unspecified) | 22%
Cc1ccc(OCC(=O)Nc2cc(C(=O)O)cc(S(C)(=O)=O)c2)cc1C | 45.6%
COc1ccc2c(ccn2CCC(=O)Nc2nc[nH]n2)c1 | 29.9%
CN1CC2(CCN(C(=O)c3cc(-n4cccn4)ccc3Cl)CC2)OC1=O | 14.5%
O=C(CNc1cccc(S(=O)(=O)C(F)F)c1)NCc1ccco1 | 51.7%
Nc1nc2c(c(NC(=O)Nc3ccc(Cl)c(Cl)c3)n1)CCCC2 | -10.3%
O=C1NCCN1CCNCC1(O)CCCN(CCC2CCCCC2)C1=O (stereo unspecified) | -48.7%
CCc1nc(C2CCCN2C(=O)CCc2nc(C(C)(C)C)no2)no1 (stereo unspecified) | 40.2%
CC(C)c1nnc2n1CCN(Cc1ccc3c(c1)OCCO3)C2 | -41.4%
O=C(NCCSC1CCCC1)c1cnccn1 | 4.41%
CC(CN1CCOCC1)NC(=O)Nc1cccnc1-n1cccn1 (stereo unspecified) | -31.1%
CO[C@@H]1CC[C@@H](NC(=O)CCc2ccc(Cl)cc2)[C@H]1O | 5.35%
Cc1nnc(C2CCN(c3ncccn3)CC2)o1 | 25.8%
CCO[C@H]1CO[C@@]2(CCCN(Cc3nc(C)cs3)C2)C1 | 11.8%
CN(C)CC1(O)CCCN(C(=O)Cn2ccc3ccccc32)CC1 (stereo unspecified) | 89.9%
CSc1nccc(N2CCC3(CCCN(CCc4ccccc4)C3)C2)n1 (stereo unspecified) | 85.2%
O=C1CCC(c2nc(C3CCN(C(=O)Cc4cccs4)CC3)no2)N1 (stereo unspecified) | -31.1%
CCOc1cc(CN(C)CC(C)(C)O)ccc1OC(F)F | -2.13%
O=C(c1ccoc1)N1CC[C@H]2[C@H]1CCN2CC1CC1 | -6.05%

Structure (SMILES) | INHIBITION
COc1ccc(C)cc1CN(C)CC(N)=O | -33.4%
CCc1cc(NCCCc2nc(C)no2)nc(-c2ccncc2)n1 | 17.6%
Cn1cc(CN2CCCC3(CCN(Cc4cccnc4)C3=O)C2)cn1 (stereo unspecified) | 43.2%
Cc1nccn1C1CCCN(C(=O)c2ccc3c(c2)OCCCO3)C1 (stereo unspecified) | 47%
COCc1nc(C2CC2)nn1-c1cccc(F)c1 | -19.8%
Cc1cc(CNCC2(O)CCOCC2)ccc1Br | 54.4%
COCCC(=O)N1C[C@H]2CN(Cc3cccc(C)c3)C(=O)[C@H]2C1 | 14.9%
CCN1C[C@@H]2[C@@H](OC)CCN(C(=O)c3cc(C)nn3CC)[C@@H]2C1 | 84.1%
CNC(=O)[C@@H](c1ccccc1)N1CCC[C@H]1C(=O)NCc1ccccn1 | 34.6%
COCC1CN(c2ncccn2)Cc2cnn(CC3CC3)c21 (stereo unspecified) | 84.2%
NC(=O)C1CCN(Cc2ccc(S(=O)(=O)N3CCCC3)o2)CC1 | 16.5%
CCC(=O)N1CCC(Cc2ccccc2-c2ccccc2)(C(N)=O)C1 (stereo unspecified) | 36.4%
CSc1ccc(C2CC(=O)Nc3c2c(=O)[nH]n3C(C)C)cc1 (stereo unspecified) | 19.8%
Cc1ccc(CN(C)Cc2cnc(N3CCOCC3)s2)o1 | 35.8%
COc1cc(C)sc1C(=O)NCCC(=O)N(C)c1ccccc1 | 78.2%
O=C(CO)N1CCC(c2cncc(-c3cccc(Cl)c3)n2)CC1 | 46.6%
Cc1csc2c(C3CCCN(C(=O)Cn4cncn4)C3)nc(C)n12 (stereo unspecified) | 7.19%
CN1CCN(Cc2cnc3n2CCN(C(=O)c2cnccn2)C3)CC1 | 20.6%
O=C(c1cccnc1)N1CCn2nnc(COc3ccccn3)c2C1 | 41.6%
c1cnc(NCc2nnn3c2CN(Cc2ccco2)CCC3)nc1 | -11.6%
CN(C(=O)Cc1ccccc1Cl)C1CCN(c2ccccn2)CC1 | 60.5%
COc1ccc(C2=CCN(C(=O)CN(C)CC(N)=O)CC2)cc1 | 10.8%

Structure (SMILES) | INHIBITION
O=C(c1cccnc1)N1CCC2(CC1)CCN(Cc1ccccn1)C2=O | -20.1%
c1cc(-c2ccc3nc(C4CCN(CC5CC5)CC4)nn3c2)cs1 | 23.6%
O=C(NCc1nc(NC2CCCC2)c2cc(Cl)ccc2n1)c1ccoc1 | 89%
Cc1cc(CN2CCN(C(=O)NCc3csc(C)n3)CC2)no1 | 26.4%
CNC(=O)C1CN(C(C)C)CCN1c1ncccn1 (stereo unspecified) | 47.1%
O=C([C@H]1C[C@H]2OCC[C@H]2N(Cc2ccccn2)C1)N1CCCCO1 | 5.44%
CN(C)CC(=O)N1CCc2ncnc(-c3cncnc3)c2CC1 | 6.83%
CCS(=O)(=O)N1C[C@@H](OCc2cccnc2)[C@H]2OCCC[C@H]21 | 44.9%
O=C(CCCNCc1ccccc1)N1CCCn2cncc2C1 | 30.9%
CN(Cc1ncc(-c2ccccc2)o1)CC1CCCN1c1cccnn1 (stereo unspecified) | 37%
Cn1cc(C2SCC(=O)Nc3c2c(=O)[nH]n3C2CCOCC2)cn1 (stereo unspecified) | -70.7%
Cn1cc(C(=O)Nc2ccc3c(c2)CN(C(=O)C2CC2)CC3)nn1 | -7.25%
CCN(CC)S(=O)(=O)N(CC)Cc1ccc2c(c1)OCCO2 | -19.9%
COc1ccc(CNc2c(C)nn(C(C)C)c2C)cc1OC | 62.8%
Cc1ccc(C(=O)N2CCC3(CC2)CC(N2CCOCC2)C3)cc1 | 55.7%
CCCN1C[C@H](NC(=O)c2cccs2)[C@@H](c2ccc(OC)cc2)C1 | 31.6%
O=C(C1CCCN(Cc2ccccc2)C1)N1CCc2sccc2C1 (stereo unspecified) | 48.8%
Cc1cnn(CC2CN(CC(=O)Nc3cc(C)no3)CCO2)c1 (stereo unspecified) | -103.725%
CCOCC1CN(C(=O)Cc2ccccn2)Cc2cnn(CC)c21 (stereo unspecified) | 54.4%
O=C(O)C1(Oc2ccc3c(c2)OCO3)CCN(C2CCOCC2)CC1 | 31.9%
O=C1CCC2(CCOC2)CN1CCCOc1cccnc1 (stereo unspecified) | -0.897%
COC(=O)c1cc2n(n1)CCN(C(=O)c1csc(CN(C)C)n1)C2 | -4.96%

Structure (SMILES) | INHIBITION
CC(C)(C)C(CCO)NC(=O)Nc1ccccc1 (stereo unspecified) | 43.7%
COc1cc(CN2C[C@@H]3CNC(=O)[C@H](C)[C@@H]3C2)cc(OC)c1 | -24.5%
CS(=O)(=O)c1cc(C(=O)NS(=O)(=O)Cc2ccc(F)cc2)ccc1Cl | 37.7%
CN(CCc1ccccn1)C1CCCN(Cc2noc(C3CC3)n2)C1 (stereo unspecified) | 24.1%
CC(C)OCCCNC(=O)c1c(-n2cnnn2)sc2c1CCCC2 | 20.1%
CN(CCOc1ccc(Cl)cc1)Cc1ccc(S(=O)(=O)N(C)C)o1 | 51%
COc1cccc(COCC(=O)NC(C)c2nnc3n2CCC3)c1 (stereo unspecified) | -0.613%
Fc1ccc(CN2C[C@@H]3OCCN(CC4CCCO4)[C@@H]3C2)cc1 (stereo partly specified) | 68.4%
CN1CCc2ncc(CNC(=O)c3cccn3C)n2CC1 | 20.9%
CN(Cc1ccccc1F)C(=O)COC(=O)c1cc(Cl)c[nH]1 | 29.9%
CCNC(=O)c1cccc(CNC(=O)c2cnc(C(C)(C)C)s2)c1 | -6.94%
Cn1cc(CN(Cc2cccc(-n3cccn3)c2)C2CC2)cn1 | 49%
Cc1nc(COC[C@@H]2CC[C@H]3[C@H](CCN3S(C)(=O)=O)O2)cs1 | 25%
COCCN1CCC2(CC1)CN(C(=O)c1cccs1)CCO2 | -23.3%
COc1cc(C(=O)NS(=O)(=O)c2ccc(C#N)cc2)ccc1C | 15.5%
O=C(O)c1ccc2ccc(N3CCN(CC4CC4)CC3)n2c1 | 54.1%
COCCn1c(=O)n(Cc2cccc(F)c2F)c2cc(C(=O)O)ccc21 | 55%
CN(C)c1cc(CNC(=O)c2ccccc2S(C)(=O)=O)ccn1 | -19.4%
Cc1ccc(C(=O)N2CCC3(CC2)NC(=O)CC3c2ccccc2)cn1 (stereo unspecified) | -16.2%
Cc1cc(C(=O)N2CCCC(c3nccn3C)C2)cc(S(N)(=O)=O)c1C (stereo unspecified) | -2.98%
CCn1cc(NC(=O)NCC(C)(C)N2CCc3ccccc3C2)cn1 | -31.8%
CC(C)c1ccc(-n2ncc(C(=O)NCC3COC(C)(C)O3)c2N)cc1 (stereo unspecified) | -20.1%

Structure (SMILES) | INHIBITION
Cn1ccnc1CN1CCOC(Cc2ccccc2)C1 (stereo unspecified) | 0.696%
Cc1ccc2c(c1)c(CNC(=O)C1CC(=O)N(C3CC3)C1)nn2C (stereo unspecified) | -6.34%
c1cnnc(N2CCCC2CNc2ncnc3ccccc23)c1 (stereo unspecified) | 64.7%
NC(=O)c1ccc(N2CCCCC2)c(NC(=O)c2ccc(Br)cc2)c1 | 39.5%
O=C(NCCN1CCC(c2cccs2)CC1)c1ccccc1C(F)(F)F | 40.9%
Cc1cccc(C)c1NC(=O)CN(C)C(C)c1nc(C(C)(C)C)no1 (stereo unspecified) | 34.6%
Cc1cc(NC(=O)N2CCOCC2)nn1-c1ccccc1Cl | 33.4%
COC(=O)N1CCN(Cc2ccccc2Cl)CC1 | 33.7%
Cn1cc(CN2CCC[C@]3(C[C@@H](Oc4ccccn4)CO3)C2)cn1 | 15.6%
COc1cccc(-c2cc(C(=O)Nc3nc[nH]n3)[nH]n2)c1 | -43.7%
COCc1csc(NC(=O)NCc2ccccn2)n1 | -3.99%
Clc1cccc(CNc2cnn(CCN3CCCCC3)c2)c1 | 21.2%
CC(C)Cn1cc2nc(N3CCC(O)CC3)[nH]cc-2c1=O | 66.5%
Fc1ccc(CN2CCO[C@H]3[C@H](Oc4ccccn4)CC[C@@H]32)cc1 | 61.5%
Cc1nc(C2CCCN(C(=O)CCn3ccccc3=O)C2)no1 (stereo unspecified) | 29.7%
Cc1ccc(C)c(-n2ncc(C(=O)N(C)CCc3ccccn3)c2N)c1 | -3.33%
CCOc1ccc(Cl)c(C(=O)N2CCN(CC(C)(C)O)CC2)n1 | 4.52%
Cc1cc(C(=O)N2CCCC2)ccc1NCC(=O)N1CCOCC1 | 7.67%
